Laboratory results from article PMC5540273 (PLoS ONE, 2017).

What follows are compounds tested on CSNK1G1. Settings: concentration: 1 μM, replicates: in singlicate; n = 1.
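Further: KINOMEscan kinase panel screen.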

Compound | %Inh
CCc1nc(-c2cccc(C)c2)c(-c2ccncc2)s1 | 0%
COc1cc(OC)cc(-c2cc3cnc(N)nc3nc2NC(=O)NC(C)(C)C)c1 | 0%
Nc1ncnc2c1ncn2-c1cccc(F)c1 [SKF-97560] | 0%
COc1cc2ncn(-c3cc(OCc4ccncc4)c(C(N)=O)s3)c2cc1OC [GSK336313] | 0%
Fc1cccc(CSc2nnc(-c3ccc4c(c3)CCO4)o2)c1 | 15%
CCC(=O)c1c(-c2ccccc2)c2cc(Cl)ccc2c(=O)n1Cc1cc(S(C)(=O)=O)n(CCC(C)(C)O)n1 | 21%
CCn1c(-c2ccoc2)nc2cnccc21 [SB-733887] | 0%
CCc1ccc(-c2ccc3c(c2)-c2nn(C)cc2S(=O)(=O)N3C)cc1 | 0%
COc1ccc(-c2coc3ccc(-c4nnc(SCc5cccc(C#N)c5)o4)cc23)cc1 | 11%
COC(=O)c1c(-c2ccccc2)c2cc(C)ccc2c(=O)n1Cc1ccccc1 | 0%
Cl.NS(=O)(=O)c1cccc(Nc2cc(-c3ccc(F)cc3)n[nH]2)c1 [GW824645] | 3%
COC(=O)c1c(-c2ccccc2)c2cc(Br)ccc2c(=O)n1Cc1ccc(NC(=O)CCC(=O)O)cc1 | 0%
COc1ccc(CNC(=O)NC2CCN(c3ccnc(Nc4ccc(F)cc4)n3)C2)cc1 (centres unmarked) [GSK1379706] | 21%
CCS(=O)(=O)c1ccc(OC)c(Nc2ncc(-c3ccc(F)cc3)o2)c1.Cl [GW591947] | 13%
Cc1nn2c(=O)cc(N3CCOCC3)nc2n1Cc1cccc(Cl)c1Cl [GSK2342769] | 0%
CCS(=O)c1ccc(-c2coc3ccc(-c4nnc(C)o4)cc23)cc1 (centres unmarked) | 0%
COc1cc(Nc2nccc(N3CCC(NC(=O)C(C)c4ccc(Cl)cc4)C3)n2)cc(OC)c1OC (centres unmarked) [GSK1379757] | 0%
COc1cc2ncn(-c3cc(OCc4ccncc4Br)c(C(N)=O)s3)c2cc1OC [GW854278] | 18%
Cl.c1ccc(Cn2cnc3cc(Nc4ncnc5ccccc45)ccc32)cc1 [GW272142] | 1%

Compound | %Inh
CCC(=O)c1c(-c2ccccc2)c2cc(Cl)ccc2c(=O)n1Cc1cc(C(=O)NC2CC2)n(C)n1 | 0%
Nc1nccc2scc(-c3ccc4c(c3)CCN4C(=O)Cc3ccccc3)c12 [GSK2576924] | 7%
COc1ccc(-c2cc3c(C)nc(N)nc3n([C@H]3CC[C@H](O)CC3)c2=O)cn1 | 0%
Nc1nc(-c2ccccc2F)c(-c2ccnc3ccccc23)s1 [GW560459] | 13%
COc1cccc(C2=C(N(C)c3ccccc3)C(=O)NC2=O)c1 [SB-334865] | 1%
CCn1c(-c2nonc2N)nc2ccccc21 [SB-693162/GW549034] | 0%
COc1cc2nccc(Nc3ccc(OCc4ccc(NC(C)=O)cc4)cc3)c2cc1OC.Cl [GW440135] | 0%
Cc1ccc(Oc2ccc(Nc3ncnc4cc[nH]c34)cc2C)cn1 | 12%
O=C(Nc1n[nH]c2cc(-c3ccccc3F)ccc12)C1CC1 [SB-733371] | 0%
O=C1NC(=O)C(c2ccccc2)=C1Nc1cccc(O)c1 [SB-390534] | 0%
COc1ccc(-c2cc3c(C)nc(N)nc3n([C@H]3CC[C@H](OCCO)CC3)c2=O)cn1 | 0%
Cn1c(=O)c(F)c(Nc2ccc(I)cc2F)c2c(=O)n(OC[C@H](O)CO)cnc21 | 11%
Nc1n[nH]c2ncc(-c3ccccc3)cc12 [SB-517081] | 68%
CCC(=O)c1c(-c2ccccc2)c2cc(Cl)ccc2c(=O)n1Cc1cc(S(C)(=O)=O)n(CC(N)=O)n1 | 0%
Nc1ncnc2c1ncn2-c1ccc(Cl)cc1 [AH2635] | 0%
Cc1nnc(-c2ccc3ncn(-c4ccc(S(C)=O)cc4)c3c2)o1 (centres unmarked) | 0%
COc1cc2ncn(-c3cc(OCc4ccc(S(C)(=O)=O)cc4)c(C(N)=O)s3)c2cc1OC [GW869979] | 0%
CCC(=O)c1c(-c2ccccc2)c2cc(Cl)ccc2c(=O)n1Cc1ccc(C(=O)O)cc1 | 0%

Each compound was assayed on CSNK1G2. Settings: concentration: 1 μM, replicates: in singlicate; n = 1.

Compound | %Inh
CCc1nc(-c2cccc(C)c2)c(-c2ccncc2)s1 | 10%
COc1cc(OC)cc(-c2cc3cnc(N)nc3nc2NC(=O)NC(C)(C)C)c1 | 0%
Nc1ncnc2c1ncn2-c1cccc(F)c1 [SKF-97560] | 13%
COc1cc2ncn(-c3cc(OCc4ccncc4)c(C(N)=O)s3)c2cc1OC [GSK336313] | 0%
Fc1cccc(CSc2nnc(-c3ccc4c(c3)CCO4)o2)c1 | 10%
CCC(=O)c1c(-c2ccccc2)c2cc(Cl)ccc2c(=O)n1Cc1cc(S(C)(=O)=O)n(CCC(C)(C)O)n1 | 15%
CCn1c(-c2ccoc2)nc2cnccc21 [SB-733887] | 0%
CCc1ccc(-c2ccc3c(c2)-c2nn(C)cc2S(=O)(=O)N3C)cc1 | 7%
COc1ccc(-c2coc3ccc(-c4nnc(SCc5cccc(C#N)c5)o4)cc23)cc1 | 0%
COC(=O)c1c(-c2ccccc2)c2cc(C)ccc2c(=O)n1Cc1ccccc1 | 5%
Cl.NS(=O)(=O)c1cccc(Nc2cc(-c3ccc(F)cc3)n[nH]2)c1 [GW824645] | 0%
COC(=O)c1c(-c2ccccc2)c2cc(Br)ccc2c(=O)n1Cc1ccc(NC(=O)CCC(=O)O)cc1 | 11%
COc1ccc(CNC(=O)NC2CCN(c3ccnc(Nc4ccc(F)cc4)n3)C2)cc1 (centres unmarked) [GSK1379706] | 0%
CCS(=O)(=O)c1ccc(OC)c(Nc2ncc(-c3ccc(F)cc3)o2)c1.Cl [GW591947] | 0%
Cc1nn2c(=O)cc(N3CCOCC3)nc2n1Cc1cccc(Cl)c1Cl [GSK2342769] | 0%
CCS(=O)c1ccc(-c2coc3ccc(-c4nnc(C)o4)cc23)cc1 (centres unmarked) | 0%
COc1cc(Nc2nccc(N3CCC(NC(=O)C(C)c4ccc(Cl)cc4)C3)n2)cc(OC)c1OC (centres unmarked) [GSK1379757] | 0%
COc1cc2ncn(-c3cc(OCc4ccncc4Br)c(C(N)=O)s3)c2cc1OC [GW854278] | 0%
Cl.c1ccc(Cn2cnc3cc(Nc4ncnc5ccccc45)ccc32)cc1 [GW272142] | 1%

Compound | %Inh
CCC(=O)c1c(-c2ccccc2)c2cc(Cl)ccc2c(=O)n1Cc1cc(C(=O)NC2CC2)n(C)n1 | 0%
Nc1nccc2scc(-c3ccc4c(c3)CCN4C(=O)Cc3ccccc3)c12 [GSK2576924] | 0%
COc1ccc(-c2cc3c(C)nc(N)nc3n([C@H]3CC[C@H](O)CC3)c2=O)cn1 | 0%
Nc1nc(-c2ccccc2F)c(-c2ccnc3ccccc23)s1 [GW560459] | 1%
COc1cccc(C2=C(N(C)c3ccccc3)C(=O)NC2=O)c1 [SB-334865] | 0%
CCn1c(-c2nonc2N)nc2ccccc21 [SB-693162/GW549034] | 0%
COc1cc2nccc(Nc3ccc(OCc4ccc(NC(C)=O)cc4)cc3)c2cc1OC.Cl [GW440135] | 0%
Cc1ccc(Oc2ccc(Nc3ncnc4cc[nH]c34)cc2C)cn1 | 13%
O=C(Nc1n[nH]c2cc(-c3ccccc3F)ccc12)C1CC1 [SB-733371] | 0%
O=C1NC(=O)C(c2ccccc2)=C1Nc1cccc(O)c1 [SB-390534] | 0%
COc1ccc(-c2cc3c(C)nc(N)nc3n([C@H]3CC[C@H](OCCO)CC3)c2=O)cn1 | 0%
Cn1c(=O)c(F)c(Nc2ccc(I)cc2F)c2c(=O)n(OC[C@H](O)CO)cnc21 | 20%
Nc1n[nH]c2ncc(-c3ccccc3)cc12 [SB-517081] | 0%
CCC(=O)c1c(-c2ccccc2)c2cc(Cl)ccc2c(=O)n1Cc1cc(S(C)(=O)=O)n(CC(N)=O)n1 | 0%
Nc1ncnc2c1ncn2-c1ccc(Cl)cc1 [AH2635] | 0%
Cc1nnc(-c2ccc3ncn(-c4ccc(S(C)=O)cc4)c3c2)o1 (centres unmarked) | 18%
COc1cc2ncn(-c3cc(OCc4ccc(S(C)(=O)=O)cc4)c(C(N)=O)s3)c2cc1OC [GW869979] | 10%
CCC(=O)c1c(-c2ccccc2)c2cc(Cl)ccc2c(=O)n1Cc1ccc(C(=O)O)cc1 | 0%
